The supplement of paper PMC8728848
This excerpt belongs to a sample that is enriched for the strongest signals.

Key:
Assay in all cases: glycan array binding signal (z-score within array); higher = stronger binding
Details in all cases: glycan notation: IUPAC condensed, linker removed
Fuc(a1-2)Gal(b1-4)Glc = target: Fuc(a1-2)Gal(b1-4)Glc
Method in brief: (§1)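 The Consortium for Functional Glycomics database supplied 3228 glycan arrays, of which those lacking an available protein sequence were dropped. The binding signal, a within-array Z-score, was averaged across arrays of the same protein sequence and across linkers. Negative scores can be read as non-binding.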

[1] = target: Fuc(a1-2)Gal(b1-4)GlcNAc(b1-3)Gal(b1-4)GlcNAc
Method in brief: as §1

[2] = target: Fuc(a1-2)Gal6S(b1-4)GlcNAc
Method in brief: as §1

[3] = target: Fuc(a1-2)[GalNAc(a1-3)]Gal(b1-4)GlcNAc
Method in brief: as §1

[4] = target: Fuc(a1-2)[GalNAc(a1-3)]Gal(b1-4)[Fuc(a1-3)]GlcNAc
Method in brief: as §1

Gal(a1-3)Gal(b1-3)GlcNAc = target: Gal(a1-3)Gal(b1-3)GlcNAc
Method in brief: as §1

Gal(a1-3)GalNAc = target: Gal(a1-3)GalNAc
Method in brief: as §1

[5] = target: Gal(a1-4)Gal(b1-4)GlcNAc(b1-3)Gal(b1-4)Glc
Method in brief: as §1

Gal(a1-4)GlcNAc = target: Gal(a1-4)GlcNAc
Method in brief: as §1

[6] = target: Gal(b1-3)[Fuc(a1-4)]GlcNAc(b1-2)Man(a1-3)[Gal(b1-3)[Fuc(a1-4)]GlcNAc(b1-2)Man(a1-6)]Man(b1-4)GlcNAc(b1-4)[Fuc(a1-6)]GlcNAc
Method in brief: as §1

[7] = target: Gal(b1-3)[Neu5Ac(a2-6)]GalNAc
Method in brief: as §1

Gal(b1-4)Glc6S = target: Gal(b1-4)Glc6S
Method in brief: as §1

[8] = target: Gal(b1-4)GlcNAc(b1-3)GalNAc
Method in brief: as §1

[9] = target: Gal(b1-4)GlcNAc(b1-3)[Gal(b1-4)GlcNAc(b1-6)]Gal(b1-4)GlcNAc
Method in brief: as §1

Gal3S(b1-4)GlcNAc = target: Gal3S(b1-4)GlcNAc
Method in brief: as §1

[10] = target: Gal3S(b1-4)[Fuc(a1-3)]Glc6S
Method in brief: as §1

Gal4S6S(b1-4)GlcNAc = target: Gal4S6S(b1-4)GlcNAc
Method in brief: as §1

GalNAc(a1-3)GalNAc = target: GalNAc(a1-3)GalNAc
Method in brief: as §1

GlcA(b1-3)Gal = target: GlcA(b1-3)Gal
Method in brief: as §1

[11] = target: GlcNAc(a1-4)Gal(b1-4)GlcNAc(b1-3)Gal(b1-4)[Fuc(a1-3)]GlcNAc(b1-3)Gal(b1-4)[Fuc(a1-3)]GlcNAc
Method in brief: as §1

[12] = target: GlcNAc(b1-2)Man(a1-3)[GlcNAc(b1-2)Man(a1-6)]Man(b1-4)GlcNAc(b1-4)[Fuc(a1-6)]GlcNAc
Method in brief: as §1

GlcNAc3Prop(b1-4)GlcNAc = target: GlcNAc3Prop(b1-4)GlcNAc
Method in brief: as §1

Kdn(a2-3)Gal(b1-3)GlcNAc = target: Kdn(a2-3)Gal(b1-3)GlcNAc
Method in brief: as §1

[13] = target: Man(a1-2)Man(a1-2)Man(a1-3)Man
Method in brief: as §1

Man(a1-3)[Man(a1-6)]Man = target: Man(a1-3)[Man(a1-6)]Man
Method in brief: as §1

[14] = target: Man(a1-3)[Man(a1-6)]Man(b1-4)GlcNAc(b1-4)GlcNAc
Method in brief: as §1

Neu5Ac(a2-3)Gal = target: Neu5Ac(a2-3)Gal
Method in brief: as §1

[15] = target: Neu5Ac(a2-3)Gal(b1-3)GalNAc
Method in brief: as §1

[16] = target: Neu5Ac(a2-3)Gal(b1-3)[Neu5Ac(a2-3)Gal(b1-4)]GlcNAc
Method in brief: as §1

[17] = target: Neu5Ac(a2-3)Gal(b1-4)GlcNAc(b1-3)GalNAc
Method in brief: as §1

[18] = target: Neu5Ac(a2-3)Gal(b1-4)GlcNAc6S
Method in brief: as §1

[19] = target: Neu5Ac(a2-3)Gal(b1-4)[Fuc(a1-3)]GlcNAc
Method in brief: as §1

[20] = target: Neu5Ac(a2-3)Gal(b1-4)[Fuc(a1-3)]GlcNAc(b1-6)[Gal(b1-3)]GalNAc
Method in brief: as §1

[21] = target: Neu5Ac(a2-6)Gal(b1-4)GlcNAc(b1-3)Gal(b1-4)[Fuc(a1-3)]GlcNAc(b1-3)Gal(b1-4)[Fuc(a1-3)]GlcNAc
Method in brief: as §1

B1: LERP (Drosophila melanogaster), B7Z0Q8 (protein)
chain: MRCSLQKDCAAPTQENFRQMRFPIVISLLLLLFCSGESVAADAANQLKFSTTECKLKEPIYGSTFDFSGLHSDLAHVVKSMNIGGDQFEFNICGNLSRTCNGESNVAACLKRQGKEYILGRQHELFYNNGNMFLKYKSGAKCDNGTADKPNYQLHVMFSCDYTLDAQPMHVTPYANEVCSFYISYRTPLACLSIPEGLQSNSCRVGDTKSNGTFDLMPLSDSNYHTSNRQGAFFVINVCKPVLYGENSMCPAGSSVCLFDSKATNPKERFINFGNVQTHPVVEKGQLLLRHESPTPCAKNSSANYTSVIYFSCDKFIRNAHPEFAGLGADSCTYQFNFATPLACNDLKPCTAFTSTNELLDLSSLSSKPARTLLKDGKNYTIAVCAHAGAPCQENGGACYEQNSTTISLGNSNSQLRFNQTGSLYLLYEDGAECSTATGMRRWSTKIEFVCANNATKDNGASTAGGSDSLKIIEDSNCQLLIQYQTPLACREPIRCKATTYVDHTNDGLGSSGDELIDLTPLISATDNYEARVELPASMEHLVPKTTKFFLNVCRPLVPKYQLGCAGGSAACMAKVTAAGAPEEERSMGFPLVSLTQRNRTFAELAYLKGDPCPTDNTSELSTHILFNCNMRAGRGQPVLRSVEDCAYRFEWETNVFCPPHECTFSADTCDLVHDELGRRFNFKSAPFTKDGKIEIDYNATKMSVNICGAHRKAMTDYSQALVNIFFTHESPNCGREGTMNVQIRLICSDQTESSSTISSDQQCNLLYVQRTPSICEFLSLGATQQNFESNGSTSSSTSSSSTSTTTSTTTQASPAGKPTKAATSTTTTTVGPDPAATPIGPTASVGTILGAILSVTFCVTCLGLLAFSPARRQRIRRLFRRSNSAVRYSRVQSNEEANLLLEPNGEFTESDDDMLL
B1 was tested, and the “glycan array binding signal (z-score)” value (Fuc(a1-2)Gal(b1-4)Glc) was -1.18, the “glycan array binding signal (z-score)” value [1] was 0.534 and the “glycan array binding signal (z-score)” value [2] was -0.168. The “glycan array binding signal (z-score)” value [3] was 0.43, the “glycan array binding signal (z-score)” value [4] was 1.65 and the “glycan array binding signal (z-score)” value (Gal(a1-3)Gal(b1-3)GlcNAc) was -0.704. For the same binder, the “glycan array binding signal (z-score)” value (Gal(a1-3)GalNAc) was -0.56, the “glycan array binding signal (z-score)” value [5] was 2.8 and the “glycan array binding signal (z-score)” value (Gal(a1-4)GlcNAc) was -0.583. The “glycan array binding signal (z-score)” value [6] was 5.88, the “glycan array binding signal (z-score)” value [7] was -0.837 and the “glycan array binding signal (z-score)” value (Gal(b1-4)Glc6S) was -0.389. The “glycan array binding signal (z-score)” value [8] was 0.146, the “glycan array binding signal (z-score)” value [9] was -0.458 and the “glycan array binding signal (z-score)” value (Gal3S(b1-4)GlcNAc) was -0.01. For the same binder, the “glycan array binding signal (z-score)” value [10] was 1.16, the “glycan array binding signal (z-score)” value (Gal4S6S(b1-4)GlcNAc) was 0.955 and the “glycan array binding signal (z-score)” value (GalNAc(a1-3)GalNAc) was -0.435. For the same binder, the “glycan array binding signal (z-score)” value (GlcA(b1-3)Gal) was -0.753, the “glycan array binding signal (z-score)” value [11] was 3.64 and the “glycan array binding signal (z-score)” value [12] was 6.93. The “glycan array binding signal (z-score)” value (GlcNAc3Prop(b1-4)GlcNAc) was -0.064, the “glycan array binding signal (z-score)” value (Kdn(a2-3)Gal(b1-3)GlcNAc) was -0.084 and the “glycan array binding signal (z-score)” value [13] was 5.38. For the same binder, the “glycan array binding signal (z-score)” value (Man(a1-3)[Man(a1-6)]Man) was -0.079, the “glycan array binding signal (z-score)” value [14] was 2.66 and the “glycan array binding signal (z-score)” value (Neu5Ac(a2-3)Gal) was -0.653. For the same binder, the “glycan array binding signal (z-score)” value [15] was 0.949, the “glycan array binding signal (z-score)” value [16] was -0.204 and the “glycan array binding signal (z-score)” value [17] was 0.38. For the same binder, the “glycan array binding signal (z-score)” value [18] was 0.734, the “glycan array binding signal (z-score)” value [19] was -1.2 and the “glycan array binding signal (z-score)” value [20] was 2.71. The “glycan array binding signal (z-score)” value [21] was -0.095.
